{
  "source": "PubChem BioAssay AID720724",
  "about": "(Broad Institute, 2013)",
  "note": "Potency and affinity values are given separately. Unmarked numbers belong to inactive results.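 Rule for the calls: active = signal falls with a fitted half-maximal dose at most twice the top dose, in every run; inconclusive = steady partial drop, poor fit, or runs disagree; inactive = flat, rising or too weak in every run.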",
  "data": [
    {"assay": "inhibitors of control Renilla luciferase reporter, dose response, counter-screen for Shn3 3'UTR targeting project, Clone20-Shn3RL cells, dual-Glo, cherry-pick, set 2 (AID 720724)", "settings": "renilla luciferase luminescence, 24 h; series mostly up to 35 µM; activity change, negative = inhibition: at the top concentration", "units": {"activity change, negative = inhibition": "%"}, "values": [
      {"smiles": "COc1ccccc1NC(=O)Cn1cc(C(=O)C2CC2)c2ccccc21", "activity change, negative = inhibition": -20},
      {"smiles": "O=C(Nc1nc(-c2ccccc2)cs1)C1CCCCN1S(=O)(=O)c1ccccc1", "note": "(centres undefined)", "activity change, negative = inhibition": -20},
      {"smiles": "Cc1nc(SCC(=O)Nc2nc3ccccc3s2)c(C#N)c(C)c1C", "activity change, negative = inhibition": -12.5},
      {"smiles": "O=C(Nc1ccc(N2CCOCC2)cc1)c1ccc(Cl)c(S(=O)(=O)N2CCCC2)c1", "activity change, negative = inhibition": -12.5},
      {"smiles": "Cc1cc(C(=O)COC(=O)c2ccccc2O)c(C)n1Cc1cccs1", "activity change, negative = inhibition": -29.2},
      {"smiles": "COc1ccc(CNC(=O)C(c2ccc(C)cc2)N(Cc2cccs2)C(=O)c2ccc3c(c2)OCCO3)cc1", "note": "(centres undefined)", "activity change, negative = inhibition": 0},
      {"smiles": "COc1ccc(CNC(=O)C(C)n2ccc3cc(S(=O)(=O)N4CCCCCC4)ccc32)cc1", "note": "(centres undefined)", "activity change, negative = inhibition": 62.5},
      {"smiles": "COc1ccc(OCc2cccc(C(=O)O)c2)cc1", "activity change, negative = inhibition": -29.2},
      {"smiles": "CCN(CC)Cc1c(O)ccc2c1O/C(=C\\C=C\\c1ccccc1)C2=O", "activity change, negative = inhibition": -25},
      {"smiles": "CC1Cc2cc(S(=O)(=O)N3CCN(c4ccc(Cl)cc4)CC3)ccc2N1C(=O)C1CC1", "note": "(centres undefined)", "activity change, negative = inhibition": 25},
      {"smiles": "COc1ccc(CC(=O)Nc2ccncc2Cl)cc1", "activity change, negative = inhibition": -20},
      {"smiles": "O=C(CN1C(=O)c2ccccc2S1(=O)=O)c1ccc(Cl)cc1Cl", "activity change, negative = inhibition": -25},
      {"smiles": "CCOC(=O)N1CCN(c2ccc(S(=O)(=O)N(Cc3ccccc3)Cc3ccccc3)cn2)CC1", "activity change, negative = inhibition": 10},
      {"smiles": "CCOC(=O)c1oc2ccc(S(=O)(=O)n3nc(-c4ccc(OC)cc4)cc3N)cc2c1C", "activity change, negative = inhibition": 2.5},
      {"smiles": "CC(=O)Nc1ccc(OCC(=O)Nc2ccc(Cl)c(S(=O)(=O)N3CCOCC3)c2)cc1", "activity change, negative = inhibition": -40},
      {"smiles": "O=C(Nc1ccc(Cl)cc1)c1cc(S(=O)(=O)N2CCOCC2)cs1", "activity change, negative = inhibition": -32.5},
      {"smiles": "O=C(NCCc1ccccc1)c1ccc2c(c1)OCCO2", "activity change, negative = inhibition": 0},
      {"smiles": "Fc1ccc(-n2nnnc2-c2cnc(-c3cccs3)nc2C(F)(F)F)cc1", "activity change, negative = inhibition": -25},
      {"smiles": "Cc1c(C)c2ccc(OCC(=O)Nc3ccccn3)c(C)c2oc1=O", "activity change, negative = inhibition": -12.5},
      {"smiles": "Cc1ccccc1OCCOC(=O)c1cc(S(=O)(=O)N2CCCCC2)ccc1N1CCOCC1", "activity change, negative = inhibition": -30},
      {"smiles": "Cc1ccc(C(=O)Nc2cnc3ccccc3c2)cc1", "activity change, negative = inhibition": 0},
      {"smiles": "CC(C)(C)C(=O)Nc1ccc(NC(=O)c2ccco2)nc1", "activity change, negative = inhibition": -20},
      {"smiles": "CC(C)[C@H](NC(=O)OC(C)(C)C)c1nnc(S(=O)(=O)Cc2c(F)cccc2Cl)o1", "activity change, negative = inhibition": -20},
      {"smiles": "CNc1ccccc1C(C)(C)c1cc(-c2cccc(OC)c2)no1", "activity change, negative = inhibition": -40},
      {"smiles": "Cc1cc(S(=O)(=O)NCc2ccncc2)c(C)cc1Br", "activity change, negative = inhibition": 25},
      {"smiles": "CC(Oc1ccc(F)cc1)C(=O)N(CCC1=CCCCC1)c1c(N)n(Cc2ccccc2)c(=O)[nH]c1=O", "note": "(centres undefined)", "activity change, negative = inhibition": 25},
      {"smiles": "Cc1ccc(CNC(=O)c2cc3c(C)nc4ccccc4c3o2)cc1", "activity change, negative = inhibition": -22.5},
      {"smiles": "O=C(NCCc1ccccc1)c1ccc2c(c1)OCCCO2", "activity change, negative = inhibition": -25},
      {"smiles": "COc1ccc(C(=O)Nc2nc3ccccc3s2)c(OC)c1", "activity change, negative = inhibition": 87.5},
      {"smiles": "Cc1cccc(CSc2cccc3cccnc23)c1", "activity change, negative = inhibition": 33.3},
      {"smiles": "O=C(O)c1cccc(COc2ccccc2Cl)c1", "activity change, negative = inhibition": -12.5},
      {"smiles": "O=C(CSc1nnc(-c2cccnc2)s1)Nc1ccnc2ccccc12", "activity change, negative = inhibition": -22.5},
      {"smiles": "CCN(CC)c1ccc(NC(=O)CN2C(=O)CSc3ncccc32)c(C)c1", "activity change, negative = inhibition": -30},
      {"smiles": "COc1ccc(-n2ncc3c(N4CCCCC4)ncnc32)cc1", "activity change, negative = inhibition": -12.5}
    ]}
  ]
}
